Measured values taken from PubChem BioAssay (EPA / NIEHS).
Active and inactive are the calls of the source. The calls were made as follows: active = hit-call score of the fitted dose curve at least 0.9, where 1 is the maximum; inactive = score below 0.9.

Test system: not listed separately
Assay: ATG_Oct_MLP_CIS: Attagene CIS-FACTORIAL HepG2 Assay for human Octamer-Binding Transcription Factor (Oct) (AID 2282993)
Conditions: HepG2 Attagene cis-factorial Oct reporter, mRNA; actives raise or lower the signal
How it was run: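 HepG2, transient MRTU transfection, cis promoter elements; 24 h dosing; RT-PCR/CE fluorescence read-out of reporter mRNA; fit both directions vs DMSO.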

Row | Structure (SMILES) | AC50 | outcome
1 | CN1CN(C)CN(C)C1 | 165 µM (active) | –
2 | Cc1ccc2c(c1)OCC(=O)CO2 | – | inactive
3 | C=CC(=O)OCC(F)(F)C(F)(F)C(F)(F)C(F)(F)C(F)(F)C(F)(F)C(F)(F)C(F)F | – | inactive
4 | C[Si](Cl)(Cl)CCC(F)(F)C(F)(F)C(F)(F)C(F)(F)C(F)(F)C(F)(F)F | – | inactive
5 | CSc1ccc(O)cc1C | – | inactive
6 | CCC(=O)OC(C)c1ccccc1 (configuration not stated) | – | inactive
7 | CCCCCCCCCCCCCCCCC | – | inactive
8 | FC(F)(F)C(F)(F)C(F)(F)CC1CO1 (configuration not stated) | – | inactive
9 | CCCCCCCC/C=C\CCCCCCCC(=O)OCC(O)CO (configuration not stated) | – | inactive
10 | C=C(C)CCCC | – | inactive
11 | OCCCC(F)(F)C(F)(F)C(F)(F)C(F)(F)C(F)(F)C(F)(F)C(F)(F)C(F)(F)F | – | inactive
12 | CNS(=O)(=O)C(F)(F)C(F)(F)C(F)(F)C(F)(F)C(F)(F)C(F)(F)C(F)(F)C(F)(F)F | – | inactive
13 | CCOC(C=C(C)CCC=C(C)C)OCC | – | inactive
14 | CCCCCCCC/C=C\CCCCCCCC(=O)N(C)CC(=O)O | – | inactive
15 | O=C1c2ccccc2C(=O)c2c(Cl)cccc21 | – | inactive
16 | O=C(O)CCC(F)(F)C(F)(F)C(F)(F)F | – | inactive
17 | CC(C)CC=C(C=O)c1ccccc1 | – | inactive
18 | O=C(Cl)C(F)(F)C(F)(F)C(F)(F)C(F)(F)C(F)(F)C(F)(F)F | – | inactive
19 | OCC(O)CC(F)(F)C(F)(F)C(F)(F)C(F)(F)C(F)(F)C(F)(F)C(F)(F)C(F)(F)F (configuration not stated) | – | inactive

Row | Structure (SMILES) | AC50 | outcome
20 | CCOC(=O)CCC(C)=O | – | inactive
21 | CCC(C)CO (configuration not stated) | – | inactive
22 | NC(=O)C(F)(F)C(F)(F)C(F)(F)F | – | inactive
23 | OCCCCl | – | inactive
24 | Nc1c(Br)cc([N+](=O)[O-])cc1Br | – | inactive
25 | CCCCCCCCCCCCCC[P+](CCCC)(CCCC)CCCC | 0.903 µM (active) | –
26 | Cc1ccc([N+](=O)[O-])c(C)c1 | – | inactive
27 | Oc1ccc2c(c1)CCC2 | – | inactive
28 | CCOC(=O)CC(=O)C(F)(F)C(F)(F)F | – | inactive
29 | CN(C)C(C)(C)CO | – | inactive
30 | C=CC(=O)OCC(F)(F)C(F)(F)C(F)(F)COC(=O)C=C | 10.9 µM (active) | –
31 | CO[Si](C)(CCC(F)(F)C(F)(F)C(F)(F)C(F)(F)C(F)(F)C(F)(F)F)OC | – | inactive
32 | O=S(=O)(OCC(F)(F)F)C(F)(F)C(F)(F)C(F)(F)C(F)(F)F | – | inactive
33 | O=C(O)C(F)(F)C(F)(F)C(F)(F)OC(F)(F)F | – | inactive
34 | CCOC(=O)C1CC(=O)C(=C(O)C2CC2)C(=O)C1 (configuration not stated) | – | inactive
35 | Cc1ccc(O)c(-n2nc3ccccc3n2)c1 | – | inactive
36 | CCCCOC(=O)C(C)O (configuration not stated) | – | inactive
37 | CCN(CC)c1ccc(N=Nc2ccccc2)cc1 | – | inactive

Target: Cellular tumor antigen p53 (Homo sapiens) (UniProt P04637)
Assay: ATG_p53_CIS: Attagene CIS-FACTORIAL HepG2 Assay for human p53 Transcription Factor (AID 2282994)
Conditions: HepG2 p53 cis-element reporter, Attagene mRNA; actives raise or lower the signal
How it was run: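 Multiplexed reporter mRNA assay in human HepG2 liver cells; cis-regulated units report endogenous factor activity. Values come from bidirectional curve fitting against DMSO negative control after 24 h treatment.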

Sequence of Cellular tumor antigen p53 (Homo sapiens) (P04637 whole entry, looked up): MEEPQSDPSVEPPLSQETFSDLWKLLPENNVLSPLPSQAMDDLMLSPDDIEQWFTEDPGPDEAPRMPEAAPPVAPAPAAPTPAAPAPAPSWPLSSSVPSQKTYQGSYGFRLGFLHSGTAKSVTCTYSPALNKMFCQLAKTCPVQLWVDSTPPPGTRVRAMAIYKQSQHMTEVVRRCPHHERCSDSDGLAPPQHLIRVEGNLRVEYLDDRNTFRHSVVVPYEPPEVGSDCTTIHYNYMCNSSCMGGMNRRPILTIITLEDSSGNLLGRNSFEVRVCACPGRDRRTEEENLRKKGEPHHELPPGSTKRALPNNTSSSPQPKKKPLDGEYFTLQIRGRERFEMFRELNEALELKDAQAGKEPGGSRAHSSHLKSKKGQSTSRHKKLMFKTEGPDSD

Row | Structure (SMILES) | outcome | AC50
38 | CN1CN(C)CN(C)C1 | inactive | –
39 | Cc1ccc2c(c1)OCC(=O)CO2 | inactive | –
40 | C=CC(=O)OCC(F)(F)C(F)(F)C(F)(F)C(F)(F)C(F)(F)C(F)(F)C(F)(F)C(F)F | inactive | –
41 | C[Si](Cl)(Cl)CCC(F)(F)C(F)(F)C(F)(F)C(F)(F)C(F)(F)C(F)(F)F | inactive | –
42 | CSc1ccc(O)cc1C | inactive | –
43 | CCC(=O)OC(C)c1ccccc1 (configuration not stated) | inactive | –
44 | CCCCCCCCCCCCCCCCC | inactive | –
45 | FC(F)(F)C(F)(F)C(F)(F)CC1CO1 (configuration not stated) | inactive | –
46 | CCCCCCCC/C=C\CCCCCCCC(=O)OCC(O)CO (configuration not stated) | inactive | –
47 | C=C(C)CCCC | inactive | –
48 | OCCCC(F)(F)C(F)(F)C(F)(F)C(F)(F)C(F)(F)C(F)(F)C(F)(F)C(F)(F)F | – | 30.7 µM (active)
49 | CNS(=O)(=O)C(F)(F)C(F)(F)C(F)(F)C(F)(F)C(F)(F)C(F)(F)C(F)(F)C(F)(F)F | inactive | –
50 | CCOC(C=C(C)CCC=C(C)C)OCC | inactive | –
51 | CCCCCCCC/C=C\CCCCCCCC(=O)N(C)CC(=O)O | inactive | –
52 | O=C1c2ccccc2C(=O)c2c(Cl)cccc21 | inactive | –
53 | O=C(O)CCC(F)(F)C(F)(F)C(F)(F)F | inactive | –
54 | CC(C)CC=C(C=O)c1ccccc1 | inactive | –
55 | O=C(Cl)C(F)(F)C(F)(F)C(F)(F)C(F)(F)C(F)(F)C(F)(F)F | inactive | –

Row | Structure (SMILES) | outcome | AC50
56 | OCC(O)CC(F)(F)C(F)(F)C(F)(F)C(F)(F)C(F)(F)C(F)(F)C(F)(F)C(F)(F)F (configuration not stated) | inactive | –
57 | CCOC(=O)CCC(C)=O | inactive | –
58 | CCC(C)CO (configuration not stated) | inactive | –
59 | NC(=O)C(F)(F)C(F)(F)C(F)(F)F | inactive | –
60 | OCCCCl | inactive | –
61 | Nc1c(Br)cc([N+](=O)[O-])cc1Br | inactive | –
62 | Cc1ccc([N+](=O)[O-])c(C)c1 | inactive | –
63 | Oc1ccc2c(c1)CCC2 | inactive | –
64 | CCOC(=O)CC(=O)C(F)(F)C(F)(F)F | inactive | –
65 | C=CC(=O)OCC(F)(F)C(F)(F)C(F)(F)COC(=O)C=C | – | 78.8 µM (active)
66 | CO[Si](C)(CCC(F)(F)C(F)(F)C(F)(F)C(F)(F)C(F)(F)C(F)(F)F)OC | inactive | –
67 | O=S(=O)(OCC(F)(F)F)C(F)(F)C(F)(F)C(F)(F)C(F)(F)F | – | 89.1 µM (active)
68 | O=C(O)C(F)(F)C(F)(F)C(F)(F)OC(F)(F)F | inactive | –
69 | CCOC(=O)C1CC(=O)C(=C(O)C2CC2)C(=O)C1 (configuration not stated) | inactive | –
70 | Cc1ccc(O)c(-n2nc3ccccc3n2)c1 | inactive | –
71 | CCCCOC(=O)C(C)O (configuration not stated) | inactive | –
72 | CCN(CC)c1ccc(N=Nc2ccccc2)cc1 | inactive | –
